In PubChem BioAssay (EPA / NIEHS):
Records with an inconclusive call do not appear. Active and inactive are the calls of the source. How the source made its calls: active means hit-call score of the fitted dose curve at least 0.9, where 1 is the maximum; inconclusive means response in the unintended direction; inactive means score below 0.9.

How the values were obtained:
[1] = TOX21_p53_BLA_p2_viability: Viability Assessment in the Tox21 HCT-116 p53 Agonism Beta-lactamase Assay, Phase 2 (AID 2283591);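 further: actives lower the ATP signal meaning cytotoxicity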
How it was run: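 HCT116 p53-bla cells, 4000/well, dosed after 5 h plating (217-fold dilution of DMSO stocks) and incubated 16 h at 37C. Viability taken as cellular ATP by CellTiter-Glo luminescence after 30 min RT; signal loss marks cytotoxicity.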

[2] = biological target: Cellular tumor antigen p53 (Homo sapiens) (UniProt P04637); assay: TOX21_p53_BLA_p2_ratio: Tox21 HCT-116 p53 Agonism Beta-lactamase Assay, Ratio, Phase 2 (AID 2283592)
How it was run: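 An inducible beta-lactamase reporter in HCT116 cells signals p53 pathway activation. After 16 h chemical exposure at 37C, cells load CCF4-AM substrate for 2 h at room temperature; activity is the cleaved/uncleaved emission ratio relative to DMSO.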

[3] = TOX21_p53_BLA_p3_viability: Viability Assessment in the Tox21 HCT-116 p53 Agonism Beta-lactamase Assay, Phase 3 (AID 2283593);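 further: cells exposed to compound for 16 h before reading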
How it was run: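 HCT116 cells, 4000/well, dosed 5 h after plating by pin transfer (217-fold dilution from DMSO stock) and incubated 16 h at 37C, 5% CO2. Viability read as ATP luminescence with CellTiter-Glo after 30 min at room temperature.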

[4] = TOX21_p53_BLA_p4_viability: Viability Assessment in the Tox21 HCT-116 p53 Agonism Beta-lactamase Assay, Phase 4 (AID 2283597);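 further: hits lower the luminescence signal meaning cytotoxicity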
How it was run: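 Compound exposure of HCT116 cells lasts 16 h at 37C, 5% CO2, with DMSO stocks diluted 217-fold. Cellular ATP is then quantified by CellTiter-Glo luminescence after 30 min at room temperature.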

[5] = biological target: Cellular tumor antigen p53 (Homo sapiens) (UniProt P04637); assay: TOX21_p53_BLA_p5_ratio: Tox21 HCT-116 p53 Agonism Beta-lactamase Assay, Ratio, Phase 5 (AID 2283599)
How it was run: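 HCT-116 p53-bla cells (4000/well) plated 5 h, dosed with compound (217-fold DMSO dilution) for 16 h at 37 C; CCF4-AM substrate 2 h at room temperature. Activity is the 460/530 nm emission ratio (405 nm excitation), fitted in gain-of-signal direction versus DMSO.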

[6] = TOX21_p53_BLA_p5_viability: Viability Assessment in the Tox21 HCT-116 p53 Agonism Beta-lactamase Assay, Phase 5 (AID 2283600)
How it was run: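 Counter-readout for cytotoxicity: ATP-dependent luminescence from CellTiter-Glo, read in the beta-lactamase wells after 30 min at RT, following a 16 h compound exposure at 37C.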

[7] = biological target: Cellular tumor antigen p53 (Homo sapiens) (UniProt P04637); assay: TOX21_p53_BLA_p4_ratio: Tox21 HCT-116 p53 Agonism Beta-lactamase Assay, Ratio, Phase 4 (AID 2283601)
How it was run: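 HCT-116 p53 beta-lactamase reporter cells (4000/well) preincubated 5 h, then compound (217-fold dilution of DMSO stock) for 16 h at 37C. CCF4-AM substrate added 2 h at room temperature; 460/530 nm emission ratio fitted upward versus DMSO.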

Measured: outcome

Sequence of Cellular tumor antigen p53 (Homo sapiens) (P04637 whole entry, looked up): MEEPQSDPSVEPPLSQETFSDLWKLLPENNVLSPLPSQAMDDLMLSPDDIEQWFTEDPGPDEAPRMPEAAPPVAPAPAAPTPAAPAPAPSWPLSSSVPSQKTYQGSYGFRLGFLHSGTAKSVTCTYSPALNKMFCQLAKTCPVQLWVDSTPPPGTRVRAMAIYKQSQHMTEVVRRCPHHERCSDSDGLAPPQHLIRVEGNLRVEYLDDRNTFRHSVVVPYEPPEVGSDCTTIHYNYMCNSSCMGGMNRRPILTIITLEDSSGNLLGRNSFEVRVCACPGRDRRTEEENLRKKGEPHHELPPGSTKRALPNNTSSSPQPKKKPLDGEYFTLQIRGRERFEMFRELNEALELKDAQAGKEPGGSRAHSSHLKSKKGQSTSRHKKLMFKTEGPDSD

C=C(C)C(=O)OCCN(CC)CC
not listed: [6] | [7]
inactive: all other assays above

O=C(O[C@H]1CN2CCC1CC2)N1CCc2ccccc2[C@@H]1c1ccccc1
inactive: all assays above

Cc1cc(CC(=O)O)c(C)n1-c1ccc(Cl)cc1
not listed: [7]
inactive: all other assays above

CC(C)(C)NC[C@H](O)COc1ccccc1C1CCCC1
inactive: all assays above

Cc1cc(-c2ccc(N=Nc3ccc4c(S(=O)(=O)O)cc(S(=O)(=O)O)c(N)c4c3O)c(C)c2)ccc1N=Nc1ccc2c(S(=O)(=O)O)cc(S(=O)(=O)O)c(N)c2c1O
inactive: all assays above

CCOc1ccc(NC(C)=O)cc1N
inactive: all assays above
